Bioassay records as filed in PubChem BioAssay.
AmpC no deterg = blocks E. coli AmpC beta-lactamase in detergent-free assay | actives 0.52% (n = 330,000) | Potency, µM (highest dose often 57.1 µM), for inactives: at the top dose activity change, negative = inhibition, most hits filed as inhibitors | AID 485341 | AmpC nitrocefin hydrolysis, absorbance 480 nm, 0.0001% Triton | P00811;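 note: plate controls were no compound for no effect and no enzyme for full effect; nearly all actives have a fitted effect of over 20% in size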
Target sequence (P00811 whole entry, looked up): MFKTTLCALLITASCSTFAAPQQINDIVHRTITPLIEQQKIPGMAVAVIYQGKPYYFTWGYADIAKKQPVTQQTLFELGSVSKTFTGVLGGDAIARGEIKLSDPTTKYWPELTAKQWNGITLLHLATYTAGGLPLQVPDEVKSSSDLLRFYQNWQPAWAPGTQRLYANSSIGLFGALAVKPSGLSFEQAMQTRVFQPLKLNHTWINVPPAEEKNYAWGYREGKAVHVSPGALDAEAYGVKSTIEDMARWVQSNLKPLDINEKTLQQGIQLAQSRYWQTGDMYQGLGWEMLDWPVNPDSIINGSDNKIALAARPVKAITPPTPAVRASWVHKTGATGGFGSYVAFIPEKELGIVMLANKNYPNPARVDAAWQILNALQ
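AmpC (5.3 nM in the dispensed reagent) in 20 mM phosphate pH 7.0 with 0.01% (detergent screen) or 0.0001% Triton X-100 was preincubated with compounds for 15 min at room temperature. Nitrocefin was then added from an 800 uM solution, and hydrolysis was followed at 480 nm.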
Pf growth 96h = P. falciparum growth inhibition at 96 hour, primary screen for plastid delayed-death inhibitors. P. falciparum luciferase reporter growth, 96 h. Potency, µM (doses to about 28.7 µM), for the others: at the top dose activity change, negative = inhibition, hits mostly inhibitors. actives 6.9% (n = 320,000)
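Parasite growth measured via integrated firefly luciferase reporter in P. falciparum. Infected erythrocytes at 2% hematocrit, 0.05% parasitemia final were treated 96 hours at 37 C under 5% CO2, and luminescence was read.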
AmpC detergent = inhibitors of E. coli AmpC beta-lactamase with detergent; AmpC hydrolysis of nitrocefin, absorbance 480 nm, 0.01% Triton; Potency, µM (doses to about 114 µM), for the others: at the highest dose activity change, negative = inhibition, usual class: inhibitors; AID 485294; actives 0.041% (n = 370,000); P00811;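 note: 0% = no-compound wells and -100% = no-enzyme wells; nearly all actives have a fitted effect of over 25% in size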
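AmpC (5.3 nM in the dispensed reagent) in 20 mM phosphate pH 7.0 with 0.01% (detergent screen) or 0.0001% Triton X-100 was preincubated with compounds for 15 min at room temperature. Nitrocefin was then added from an 800 uM solution, and hydrolysis was followed at 480 nm.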
HCV inh = HCV inhibition | Huh7.5.1 HCVcc-Cre infection, luciferase reporter, 44 h | Potency, µM (highest dose often 41.8 µM), inactives show top-dose activity change, negative = inhibition, most hits filed as inhibitors | actives 3.4% (n = 340,000)
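Infectious HCVcc-Cre (~0.5 moi) was added to cells just after compound, with cells seeded 4 h earlier at 1,000 per well. Luciferase activity after 44 h culture reported infection; substrate was incubated 15 min at room temperature before reading.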
AMA1-RON2 inh = disrupts binding of P. falciparum AMA1 to RON2; AID 720542; actives 0.2% (n = 360,000); Potency, µM (titrated, usually from 58.2 µM), inactives show at the highest dose activity change, negative = inhibition, usual class: inhibitors; AlphaScreen AMA1-biotinylated RON2 peptide binding;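 note: 0% = vehicle wells and -100% = peptide control; nearly all actives have a fitted effect of over 45% in size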
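AMA1 (3D7) with his tag at 25 nM final met compounds first, then biotinylated RON2 peptide at 25 nM; detection used donor plus acceptor beads, 10 µg/mL apiece, read by AlphaScreen after 30 min at room temperature.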
Pf growth 48h = P. falciparum growth inhibition at 48 hours (one generation); AID 504832; actives 5.9% (n = 310,000); P. falciparum luciferase growth in erythrocytes, 48 h; Potency, µM (doses to about 28.7 µM), for the others: at the top dose activity change, negative = inhibition, usual class: inhibitors
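A one-generation exposure of luciferase-tagged malaria parasites in RPMI 1640/Albumax erythrocyte culture, 37 C and 5% CO2. Inhibition is inferred from decreased luminescence after adding detection reagent.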
Numbers without * were called inactive; ? = inconclusive; . = not tested or not shown; ! = a repeat was not active; [ ] = dose if it differs, or a comment. Only some compounds are listed: those with a hit (about 11% of all), similar ones and a draw of the others. Calls come from the whole dose curve; as a rule, active = well fitted curve in the direction sought with a large enough effect; inconclusive = small, poorly fitted or top-dose-only effect, or another doubt; inactive = no such curve, though single readings can be large; an effect the other way counts as inactive or inconclusive. Unless noted, % is set by controls: 0 for no effect and ±100 for the full control effect; potency is the fitted concentration of half-maximal effect.

SMILES	AmpC no deterg	Pf growth 96h	AmpC detergent	HCV inh	AMA1-RON2 inh	Pf growth 48h
O=c1cc(CN2CCN(c3ccccc3)CC2)c2c(ccc3ccccc32)o1	-9.9%	10.4µM*	-14.3%	0.0%	-8.0%	13.1µM*
C/C(NCCN1CCOCC1)=C(\C#N)C(N)=O	-9.7%	1.65µM*	?	3.7%	-0.6%	9.8%
C=CC[n+]1c(-c2ccc(OCC)cc2)csc1NNC(=O)Nc1ccccc1	-21.1%	?	-1.9%	7.08µM*	-29.4%	.
COc1ccc(C2CC(c3ccc4ccccc4c3OC(C)=O)=NN2C(=O)/C=C/c2ccccc2)cc1 (stereo not drawn)	-59.2%	?	-5.2%	-22.0%	-2.0%	11.7µM*
CC(C)NC(=O)c1ccc(N(Cc2ccc(Cl)cc2)S(C)(=O)=O)cc1	65.7%	10.4µM*	3.6%	-2.6%	-5.3%	-0.7%
O=C(NC(=S)Nc1ccc(N2CCOCC2)cc1)c1ccc(Cl)cc1	-20.0%	21.9%	2.9%	0.6%	23.2%	15.9%
NC(=NCCc1ccccc1)NS(=O)(=O)c1ccccc1	-19.5%	-11.4%	-4.6%	26.2%	-5.8%[11.6 µM]	13.8%
CC(C)NC(=O)CCn1c(SCc2c(F)cccc2Cl)nc2c(sc3ccccc32)c1=O	.	.	7.4%	.	.	.
O=c1cc(CN2CCN(c3ccccc3)CC2)c2cc(O)c(-c3ccccc3)cc2o1	-32.5%	3.29µM*	-7.9%	-0.8%	-6.0%	2.62µM*
O=C(CSc1nc2c(oc3ccccc32)c(=O)n1Cc1ccco1)Nc1ccccc1Cl	.	.	16.2%	.	.	.
Cc1cccc(C(=O)N(Cc2ccco2)Cc2ccccc2F)c1	.	.	-7.9%	.	.	.
O=C(NCCc1ccc(Cl)cc1)C1CCN(S(=O)(=O)c2ccc3[nH]ccc3c2)CC1	.	.	10.2%	.	.	.
Cc1cc(C)c(C#N)c(Sc2nnnn2-c2ccccc2)n1	0.562µM*	2.33µM*	?	14.2%	-2.5%	-3.4%
COCC(C)n1c(SCc2cc(C(=O)OC)c(C)o2)nc2ccccc2c1=O (stereo not drawn)	26.7%	?	-7.1%	11.2µM*	-29.1%	48.5%
Cc1ccc(C)c(N2CCN(C(=O)Cn3nc(Cc4cccnc4)c4ccccc4c3=O)CC2)c1	.	.	-8.0%	.	.	.
COc1cc2cnc(-c3ccccc3)c(-c3cc(OC)c(OC)c(OC)c3)c2cc1OC	123.2%	3.7µM*	0.5%	12.6µM*	-4.9%	10.4µM*
Cc1ccc(NC(=O)c2cccc(S(=O)(=O)N3CCN(C)CC3)c2)cc1F	45.1%	?	-7.7%	12.6µM*	0.0%	?
CC1CCC(Nc2nc3c(-c4ccc(Cl)cc4)nnn3c3ccccc23)CC1 (stereo not drawn)	.	.	1.8%	.	.	.
CC(C)COc1cccc(-c2cc(C(=O)Nc3ccon3)c3ccccc3n2)c1	-55.8%	-7.9%	-5.2%	?	-10.2%	2.08µM*
CCOc1ccc(CNC(=O)c2nnc(CS(=O)(=O)c3ccccc3)o2)cc1OC	15.5%	?	?	?	3.8%	4.65µM*
COC(=O)c1sccc1NC(=O)c1ccccc1[N+](=O)[O-]	-14.4%	1.85µM*	-7.4%	-18.0%	-1.2%	1.3%
Cc1ccc(Cn2c(O)c(N=NC(=S)Nc3ccccc3F)c3cc(S(=O)(=O)N4CCOCC4)ccc32)cc1	-19.2%	0.8%	2.3%	?	61.6%	3.29µM*
CCCCNC(=O)C1CCC(CNS(=O)(=O)c2cccc3nsnc23)CC1 (stereo not drawn)	-4.5%	-0.5%	-2.0%	-6.9%	-1.1%	-11.4%
CCc1ccc2oc(=O)cc(CN(C)Cc3ccccc3)c2c1	2.3%	.	-1.3%	?	38.9%	8.28µM*
C[C@]12c3[nH]c4ccc(Cl)cc4c3CCN1C(=O)[C@@H](CC(=O)NCCC1=CCCCC1)C[C@@H]2C(=O)N1CCOCC1	272.7%	.	.	11.2µM*	-15.1%	.
